# Reference: PubChem BioAssay (Tox21)
# Inconclusive results are not listed. Values without a mark were called inactive. Active and inactive are the calls of the source. Unless noted, the call rests on the fitted dose curve; in most records, active means well fitted cell-killing curve with a large enough effect in the repeat runs; inconclusive means weak or mixed curves, or effect the other way; inactive means flat fitted curve, though single readings scatter. Non-standard residues stand in square brackets, D forms with d. Residues, ends and D or L forms follow the SMILES beside them. *: point of attachment. Sta = CC(C)C[C@H](N)[C@@H](O)CC(=O)O; Isovaleryl = CC(C)CC(=O)*
# Experiment: qHTS assay to identify small molecule antagonists of the estrogen receptor alpha (ER-alpha) signaling pathway - cell viability counter screen (AID 743074; calls by dose curve;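 further: HEK293 cells carrying ER-alpha-UAS-bla reporter stimulated with 17beta-estradiol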)
# Conditions: ERalpha-bla HEK293 viability, CellTiter-Glo luminescence, 18 h; series mostly up to 69.4 µM; activity, negative = cytotoxicity: at the top concentration
# Further: nearly all actives have a fitted effect of over 45% in size.
# On the % scale 0 is the no-effect control and ±100 the full control effect.
row,Compound,"activity, negative = cytotoxicity"
1,COC(=O)c1ccccc1Cl,12.1%
2,CC(C)C(C)C,-7.63%
3,O=C(O)CCC(=O)Nc1ccc(S(=O)(=O)Nc2nccs2)cc1,15.2% [at 32.6 µM]
4,CCCC(C)C(O)CC (stereo not given),9.08%
5,C=C(C)C(=O)OCCCC,13.9% [at 79.1 µM]
6,CC(C)CC(=O)N[C@H](C(=O)N[C@H](C(=O)N[C@@H](CC(C)C)[C@@H](O)CC(=O)N[C@@H](C)C(=O)N[C@@H](CC(C)C)[C@@H](O)CC(=O)O)C(C)C)C(C)C (Isovaleryl-VV[Sta]A[Sta]-OH),6.37%
7,CCOc1ccccc1OCCN[C@H](C)Cc1ccc(OC)c(S(N)(=O)=O)c1,17.1%
8,CC(C)OCCO,-3.17%
9,CC(=O)c1c(C)cc(C(C)(C)C)cc1C,3.89%
10,CCCCCCCCS(=O)(=O)O,8.33% [at 79.1 µM]
11,O=C[C@@H](O)[C@H](O)[C@H](O)CO,18.8%
12,O=C1Nc2ccccc2C1=O,-10.8%
13,CC1(C)CC(N)CC(C)(C)N1,10.2%
14,CCCCCCCCOCCC#N,11.6%
15,CC(C)OC(=O)C(C(=O)OC(C)C)=C1SC=CS1,-12.4%
16,CC(C)(C)OC=O,15.6% [at 79.1 µM]
17,C=CCN1CCc2nc(N)sc2CC1,-8.74%

row,Compound,"activity, negative = cytotoxicity"
1,O=Cc1ccccc1S(=O)(=O)O,18.6%
2,Cc1ccc2ccccc2n1,-8.54%
3,CCCCCC(CC)OC(=O)CCCOc1ccc(Cl)cc1Cl (stereo not given),18.6%
4,CCc1ncc(C)[nH]1,-5.34%
5,COc1cc(C(=O)NC2CCCNC2)cc(OC)c1OC (stereo not given),-22.5%
6,COc1ccc(Cl)cc1C,16.9% [at 79.1 µM]
7,NC(=O)CC[C@@H](N)C(=O)O,19.6%
8,NC[C@H]1O[C@H](O[C@H]2[C@H](O)[C@@H](O[C@H]3O[C@H](CO)[C@@H](O)[C@H](N)[C@H]3O)[C@H](N)C[C@@H]2N)[C@H](N)[C@@H](O)[C@@H]1O,13.4%
9,COC(C)(C)CC(C)=O,16.2%
10,CC[N+](C)(CC)CC,15.2%
11,CCOCCOCCOC(C)=O,-9.25% [at 79.1 µM]
12,CCCCCCCCCCCCCCCC/C=C/C1CC(=O)OC1=O (stereo not given),10.3%
13,COc1cc(NS(=O)(=O)c2ccc(N)cc2)ncn1,-8.89% [at 32.6 µM]
14,O=S(=O)(O)c1cc(I)c(O)c2ncccc12,-17.3%
15,CCCCCCCCC1CO1 (stereo not given),12% [at 79.1 µM]
16,COc1ccc2cc(CCC(C)=O)ccc2c1,-13.5% [at 32.6 µM]

# Experiment: qHTS assay to identify small molecule antagonists of the estrogen receptor alpha (ER-alpha) signaling pathway using the BG1 cell line - cell viability counter screen (AID 743081);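 further: compound given together with 17beta-estradiol as the ER stimulus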
# Conditions: BG1Luc4E2 viability, CellTiter-Fluor, 22 h; series mostly up to 70.3 µM; activity change, negative = cytotoxicity: at the top concentration
Compound,"activity change, negative = cytotoxicity",outcome
CCN1CCN(C(=O)N[C@@H](C(=O)N[C@@H]2C(=O)N3[C@@H]2SC(C)(C)[C@H]3C(=O)O)c2ccccc2)C(=O)C1=O,-25.7%,–
COC(=O)c1ccccc1Cl,8.27%,–
CC(C)C(C)C,9.56%,–
O=C(O)CCC(=O)Nc1ccc(S(=O)(=O)Nc2nccs2)cc1,-0.765% [at 32.5 µM],–
CCCC(C)C(O)CC (stereo not given),-7.82%,–
C=C(C)C(=O)OCCCC,2.55% [at 95 µM],–
CC(C)CC(=O)N[C@H](C(=O)N[C@H](C(=O)N[C@@H](CC(C)C)[C@@H](O)CC(=O)N[C@@H](C)C(=O)N[C@@H](CC(C)C)[C@@H](O)CC(=O)O)C(C)C)C(C)C (Isovaleryl-VV[Sta]A[Sta]-OH),-6.28%,–
CCOc1ccccc1OCCN[C@H](C)Cc1ccc(OC)c(S(N)(=O)=O)c1,-0.926%,–
CC(C)OCCO,22%,–
CC(=O)c1c(C)cc(C(C)(C)C)cc1C,-1.29%,–
CCCCCCCCS(=O)(=O)O,2.7% [at 95 µM],–
O=C[C@@H](O)[C@H](O)[C@H](O)CO,2.47%,–
O=C1Nc2ccccc2C1=O,-0.0056%,–
CC1(C)CC(N)CC(C)(C)N1,5.91%,–
CCCCCCCCOCCC#N,-10.8%,–
CC(C)OC(=O)C(C(=O)OC(C)C)=C1SC=CS1,12.9%,–

Compound,"activity change, negative = cytotoxicity",outcome
CC(C)(C)OC=O,2.2% [at 95 µM],–
C=CCN1CCc2nc(N)sc2CC1,-4.43%,–
Cc1ccc2ccccc2n1,3.61%,–
CCCCCC(CC)OC(=O)CCCOc1ccc(Cl)cc1Cl (stereo not given),-1.51%,–
CCc1ncc(C)[nH]1,2.72%,–
COc1ccc(Cl)cc1C,2.58% [at 95 µM],–
NC(=O)CC[C@@H](N)C(=O)O,5.13%,–
NC[C@H]1O[C@H](O[C@H]2[C@H](O)[C@@H](O[C@H]3O[C@H](CO)[C@@H](O)[C@H](N)[C@H]3O)[C@H](N)C[C@@H]2N)[C@H](N)[C@@H](O)[C@@H]1O,–,inactive
COC(C)(C)CC(C)=O,12.1%,–
CC[N+](C)(CC)CC,-2.95%,–
CCOCCOCCOC(C)=O,-0.519% [at 95 µM],–
CCCCCCCCCCCCCCCC/C=C/C1CC(=O)OC1=O (stereo not given),-4.89%,–
COc1cc(NS(=O)(=O)c2ccc(N)cc2)ncn1,0.377% [at 32.5 µM],–
O=S(=O)(O)c1cc(I)c(O)c2ncccc12,2.64%,–
CCCCCCCCC1CO1 (stereo not given),9.62% [at 95 µM],–
COc1ccc2cc(CCC(C)=O)ccc2c1,11.7% [at 32.5 µM],–
